Test results: the supplement of paper PMC5919970
Structures can show the parent of a compound that is named as a salt. Over roughly 2,000 compounds, “fractional viability relative to vehicle” has its median near 0.91; the lowest 2% begin near 0.045. The full list was thinned out, with the lowest values kept by preference.

System: TYKNU
Test: fractional viability relative to vehicle; TYKNU is a high-grade serous ovarian cancer line; higher = less growth inhibition
Details: 72 h
Summary of the method: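 Drug treatment lasted 72 h, with cells grown at 37 °C in 5% CO2 in RPMI 1640 supplemented with 10% FBS. Beforehand, TYKNU control cells or their lentiCRISPRv2 knockout derivatives had been seeded at 500 cells per well into drug-stamped 384-well plates carrying a ~2100-compound library at 2 or 10 μM, in duplicate. Viability came from Cell Titer Glo luminescence, with averaged duplicate treatment wells normalised to duplicate control wells in the same plate position.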

[1] = 2uM, genotype: DNM1L knockout (sgDNM1L #1)
[2] = 2uM, genotype: sgCTRLA1 (non-targeting control)
[3] = 10uM, genotype: DNM1L knockout (sgDNM1L #1)
[4] = 10uM, genotype: sgCTRLA1 (non-targeting control)

Structure (SMILES) | fractional viability [1] | fractional viability [2] | fractional viability [3] | fractional viability [4]
Nc1nccc(Oc2ccc(NC(=O)c3c[nH]cc(-c4ccc(F)cc4)c3=O)cc2F)c1Cl | 1.09 | 1.05 | 0.598 | 0.808
CC1(C)CCC2=C(O1)c1ccccc1C(=O)C2=O [Beta-Lapachone] | 0.128 | 0.0912 | 0.0219 | 0.023
CC1=CC(=O)c2ccccc2C1=O [Menadione] | 0.872 | 1.1 | 0.952 | 0.951
N#C/C(=C(/N)Sc1ccc(N)cc1)c1ccccc1C(F)(F)F | 0.881 | 0.905 | 0.626 | 0.785
OC[C@H]1O[C@@H](c2ccc(Cl)c(Cc3ccc(O[C@H]4CCOC4)cc3)c2)[C@H](O)[C@@H](O)[C@@H]1O | 0.8 | 1.06 | 0.788 | 0.819
Oc1cc2c(cc1O)[C@@H]1c3ccc(O)c(O)c3OC[C@]1(O)C2 [Hematoxylin] | 0.878 | 1.11 | 0.861 | 0.977
CCOC(=O)[C@H](CCc1ccccc1)N[C@H]1CS[C@H](c2cccs2)CN(CC(=O)O)C1=O [Temocapril HCl] | 0.889 | 1.23 | 0.83 | 1.04
CC(C)c1cc(-c2n[nH]c(=O)n2-c2ccc3c(ccn3C)c2)c(O)cc1O [Ganetespib (STA-9090)] | 0.299 | 0.204 | 0.248 | 0.206
Cc1[nH]c(/C=C2\C(=O)Nc3ccc(S(=O)(=O)N(C)c4cccc(Cl)c4)cc32)c(C)c1C(=O)N1CCN(C)CC1 | 1.02 | 0.999 | 0.152 | 0.189
CN(C)S(=O)(=O)c1ccc2c(c1)/C(=C/c1cc3c([nH]1)CCCC3)C(=O)N2 | 0.562 | 0.815 | 0.234 | 0.264
Cc1[nH]c(/C=C2\C(=O)Nc3ccc(S(=O)(=O)Cc4c(Cl)cccc4Cl)cc32)c(C)c1C(=O)N1CCC[C@@H]1CN1CCCC1 | 0.317 | 0.279 | 0.0474 | 0.0167
CCOC(=O)c1ccc(NC(=O)O[C@H]2[C@H](OC(=O)Nc3ccc4c(c3)OCO4)[C@@H](OC(=O)Nc3ccc4c(c3)OCO4)[C@@H](OC)O[C@@H]2CO)cc1 | 0.821 | 1.04 | 0.616 | 0.615
CCCCCCCCC/C(=C\C1=C(C)C(=O)C(OC)=C(OC)C1=O)C(=O)O | 0.847 | 0.878 | 0.855 | 0.701
Cc1ccc(-n2sc(=O)n(Cc3ccc(F)cc3)c2=O)cc1 | 0.995 | 1.11 | 0.469 | 0.618
Cn1sc(=O)n(Cc2ccccc2)c1=O | 0.797 | 0.735 | 0.0256 | 0.00748
O=C(NC[C@H](O)CN1CCc2ccccc2C1)c1cc(NC2COC2)ncn1 | 0.764 | 0.899 | 0.604 | 0.662
COc1ccc(-c2ccc3ncc4c(c3c2)n(-c2ccc(N3CCNCC3)c(C(F)(F)F)c2)c(=O)n4C)cn1 | 0.0297 | 0.0315 | 0.0158 | 0.0115
Nc1ccc(-c2ccc3ncc4ccc(=O)n(-c5cccc(C(F)(F)F)c5)c4c3c2)cn1 [Torin 2] | 0.125 | 0.114 | 0.114 | 0.0945
O=C(Nc1ccc(OC(F)(F)F)cc1)c1sccc1NCc1ccnc2ccccc12 | 0.926 | 0.906 | 0.215 | 0.181

Structure (SMILES) | fractional viability [1] | fractional viability [2] | fractional viability [3] | fractional viability [4]
CN1CCN(c2c(F)cc3c(=O)c(C(=O)O)cn4c3c2OCN4C)CC1 [Marbofloxacin] | 1.13 | 1.21 | 0.971 | 1.01
Cc1c(C(=O)NN2CCCCC2)nn(-c2ccc(Cl)cc2Cl)c1-c1ccc(Cl)cc1 [Rimonabant] | 1.11 | 1.01 | 0.575 | 0.753
CNC(=O)c1ccc(Nc2ncc(C(F)(F)F)c(NCc3nccnc3N(C)S(C)(=O)=O)n2)cc1 | 0.702 | 0.772 | 0.213 | 0.179
CC(C)(O)c1ccccc1CC[C@@H](SCC1(CC(=O)O)CC1)c1cccc(/C=C/c2ccc3ccc(Cl)cc3n2)c1 [Montelukast Sodium] | 0.809 | 1.13 | 0.762 | 1.05
CN(C)Cc1cccc(N/C(=C2\C(=O)Nc3cc(C(N)=O)ccc32)c2ccccc2)c1 | 1.01 | 0.992 | 1.05 | 0.912
CCS(=O)(=O)Nc1ccc2c(c1)/C(=C(/Nc1ccc(CN3CCCCC3)cc1)c1ccccc1)C(=O)N2 [Hesperadin] | 0.316 | 0.329 | 0.0548 | 0.0381
COC(=O)c1ccc2c(c1)NC(=O)/C2=C(\Nc1ccc(N(C)C(=O)CN2CCN(C)CC2)cc1)c1ccccc1 [Nintedanib (BIBF 1120)] | 0.903 | 0.889 | 0.152 | 0.147
CC#CCn1c(N2CCC[C@@H](N)C2)nc2c1c(=O)n(Cc1nc(C)c3ccccc3n1)c(=O)n2C [Linagliptin] | 1.22 | 1.14 | 0.918 | 0.986
NC(=O)c1cn(Cc2c(F)cccc2F)nn1 [Rufinamide] | 0.992 | 1.08 | 1.07 | 1.04
Cc1cc(C)nc(NS(=O)(=O)c2ccc(NC(=S)NC(=O)COc3ccc(Br)cc3Cl)cc2)n1 | 1.05 | 1.04 | 0.706 | 1.08
CN1CCN(c2ccc(Nc3cc(-c4cccc(-n5ccc6cc(C7CC7)cc(F)c6c5=O)c4CO)cn(C)c3=O)nc2)CC1 | 0.836 | 0.97 | 0.114 | 0.182
CCOC(=O)[C@@H](N)Cc1ccc(-c2cc(O[C@H](c3ccc(Cl)cc3-n3ccc(C)n3)C(F)(F)F)nc(N)n2)cc1 [Telotristat Etiprate (LX 1606 Hippurate)] | 0.777 | 1.1 | 0.0468 | 0.12
CC(NC(=O)C(Cc1ccccc1)NC(=O)OCc1ccccc1)C(=O)CF (stereo not drawn) | 0.85 | 0.869 | 0.793 | 0.606
COc1ccc(C[C@H](NC(=O)[C@H](C)NC(=O)CN2CCOCC2)C(=O)N[C@@H](Cc2ccccc2)C(=O)[C@@]2(C)CO2)cc1 | 0.0589 | 0.0514 | 0.0565 | 0.0416
CC(C)C[C@H](NC(=O)[C@H](Cc1ccccc1)NC(=O)c1cnccn1)B(O)O [Bortezomib (PS-341)] | 0.1 | 0.0838 | 0.101 | 0.0762
COC(=O)[C@H](Cc1ccccc1)NC(=O)[C@@H](N)CC(=O)O [Aspartame] | 1.02 | 1.15 | 0.941 | 0.985
CC(C)C[C@H](NC(=O)[C@H](CCc1ccccc1)NC(=O)CN1CCOCC1)C(=O)N[C@@H](Cc1ccccc1)C(=O)N[C@@H](CC(C)C)C(=O)[C@@]1(C)CO1 [Carfilzomib (PR-171)] | 0.0773 | 0.0587 | 0.0559 | 0.057
COC[C@H](NC(=O)c1cnc(C)s1)C(=O)N[C@@H](COC)C(=O)N[C@@H](Cc1ccccc1)C(=O)[C@@]1(C)CO1 [Oprozomib (ONX 0912)] | 0.0658 | 0.0656 | 0.055 | 0.0445
C[C@@]1(C(=O)Nc2ccc(F)nc2)CCCN1c1nc(Nc2cc(C3CC3)n[nH]2)c2cccn2n1 | 0.561 | 0.689 | 0.282 | 0.252

Structure (SMILES) | fractional viability [1] | fractional viability [2] | fractional viability [3] | fractional viability [4]
O=C(N/N=C/c1cc(O)c(O)cc1O)c1cc2ccccc2cc1O [Dyngo-4a] | 0.912 | 1.05 | 0.857 | 0.867
Oc1ccc(Cc2nc3c(Cc4ccccc4)nc(-c4ccc(O)cc4)cn3c2O)cc1 [Coelenterazine] | 0.928 | 1.05 | 0.977 | 0.839
O=C1N=C(O)NC1(c1ccccc1)c1ccccc1 [Phenytoin sodium] | 1.03 | 1.09 | 0.864 | 1.04
CCc1cc(Nc2nccc(-c3c(-c4ccc(OC)c(C(=O)Nc5c(F)cccc5F)c4)nc4ccccn34)n2)c(OC)cc1N1CCC(N2CCN(S(C)(=O)=O)CC2)CC1 | 1.12 | 1.04 | 0.72 | 0.915
CC(O)c1cc(C(=O)N[C@@H](C)Cn2ccc(-c3ccc(C#N)c(Cl)c3)n2)n[nH]1 (stereo partly drawn) | 0.762 | 0.897 | 0.94 | 0.769
CN(C)Cc1c(C(=O)NCCOc2ccc(C(=O)NO)cc2)oc2ccccc12 | 0.184 | 0.244 | 0.0877 | 0.133
COc1cccc(-n2c(=O)[nH]c3cc(Cl)n(-c4ccc(-c5cccc(OC)c5O)cc4)c3c2=O)c1 | 0.844 | 1.02 | 0.857 | 0.918
CN1CCCN(C(=O)c2cccc(-c3ccc(/C=C4/C(=O)Nc5ccc(Cl)cc54)o3)c2)CC1 | 0.0585 | 0.0575 | 0.0139 | 0.00867
COc1ccc2[nH]cc(/C=C3\C(=O)Nc4ccc(NC(=O)CCN5CCCCC5)cc43)c2c1 | 0.761 | 0.929 | 0.809 | 0.795
CN1CCN(C(=O)c2cc3cc(Cl)ccc3[nH]2)CC1 | 1.13 | 1.23 | 0.961 | 1.16
O=C(Nc1nc2cccc(-c3ccc(CN4CCS(=O)(=O)CC4)cc3)n2n1)C1CC1 [Filgotinib (GLPG0634)] | 0.73 | 0.849 | 0.493 | 0.573
CC(=O)OCOC(=O)CN(CC(=O)OCOC(C)=O)c1ccccc1OCCOc1ccccc1N(CC(=O)OCOC(C)=O)CC(=O)OCOC(C)=O | 0.391 | 0.569 | 0.0416 | 0.0639
CC(=O)Oc1ccccc1C(=O)O [Aspirin] | 0.863 | 1.09 | 1.01 | 1.05
O=C(NNc1nc2cc(F)ccc2n2cccc12)c1cnccn1 | 0.358 | 0.282 | 0.269 | 0.247
Nc1c(CC(=O)O)cccc1C(=O)c1ccc(Br)cc1 [Bromfenac Sodium] | 0.888 | 1.1 | 0.801 | 1.05
CCN(CC)CCNC(=O)c1c(C)[nH]c(/C=C2\C(=O)Nc3ccc(F)cc32)c1C [Sunitinib Malate] | 0.853 | 0.819 | 0.169 | 0.122
Cc1[nH]c(/C=C2\C(=O)Nc3ccccc32)c(C)c1CCC(=O)O [TSU-68 (SU6668, Orantinib)] | 0.962 | 1.11 | 0.869 | 1.02
CCN(CC)CCNC(=O)c1c(C)[nH]c(/C=C2\C(=O)Nc3ccc(F)cc32)c1C [Sunitinib] | 0.544 | 0.67 | 0.0734 | 0.0439
CCN(CC)CCNC(=O)c1ccc(N)cc1 [Procainamide HCl] | 0.791 | 1 | 0.633 | 0.929
